Values without a mark were called inactive. Results filed as inconclusive are left out. Entries that show only a call come without a potency. Calls of active or inactive are those of the source. Unless noted, the call rests on the fitted dose curve.
Experiments:
[1] = Nuclear factor erythroid 2-related factor 2/antioxidant responsive element (Nrf2/ARE) small molecule agonists: qHTS cell viability counter screen in human keratinocytes (AID 1919968; active means well fitted curve in the direction sought with a large enough effect in the repeat runs; an effect the other way counts as inactive or inconclusive; further: nearly all actives have a fitted effect of over 55% in size; further: potency means the concentration at half of the fitted maximal effect)
Method in brief: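 In human HaCaT keratinocytes stably expressing an ARE-driven luciferase, compound exposure lasted 23 h at 37 C under 5% CO2. Viable cells are quantified with a protease-based fluorogenic reagent (CellTiter-Fluor) read 1 h after addition.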

[2] = Nuclear factor erythroid 2-related factor 2/antioxidant responsive element (Nrf2/ARE) small molecule agonists: luciferase reporter gene qHTS assay in human keratinocytes (AID 1919969); further: nearly all actives have a fitted effect of over 35% in size; further: potency means the concentration at half of the fitted maximal effect
[3] = biological target: Gonadotropin-releasing hormone receptor (Homo sapiens) (UniProt P30968); assay: Human gonadotropin-releasing hormone receptor (GnRHR) small molecule agonists, calcium flux assay in GnRHR-HEK293 cells (AID 1920063); further: nearly all actives have a fitted effect of over 35% in size
Method in brief: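 Intracellular calcium rise is the read-out: engineered human GnRHR HEK293 cells, dye-loaded, are exposed to DMSO-dissolved compounds and fluorescence at Ex/Em 480/540 is tracked for 3 min.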

[4] = biological target: KiSS-1 receptor (Homo sapiens) (UniProt Q969F8); assay: Human kisspeptin (KISS1R) small molecule agonists, calcium flux assay in KISS1R-HEK293 cells (AID 1920064; active means well fitted curve in the direction sought with a large enough effect in the repeat runs; an effect the other way counts as inactive or inconclusive)
Method in brief: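 Concentration-response testing used 15 concentrations in triplicate on human KISS1R-expressing HEK293 cells. Calcium-dependent fluorescence (Ex/Em 480/540) was followed kinetically for 3 min after compound transfer.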

[5] = G protein-coupled receptor (GPCR) small molecule agonists, calcium flux assay: HEK293 wild type cell line counter screen (AID 1920065)
Method in brief: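 Fluorescence intensity signals activation. After overnight (18 h) culture and a 1 h calcium dye load at 37 C, compounds are added by pin tool and the plate read at 480/540 nm for 3 min in 1 s steps.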

[6] = p53 small molecule agonists, cell-based qHTS assay with human liver microsomes (AID 1963577);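 further: p53 response element beta-lactamase reporter cells with liver microsomes plus NADPH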
Method in brief: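 Reporter activation was measured by LiveBLAzer fluorescence intensity in p53RE-bla cells, which had been exposed to compounds for 16 h at 37 C alongside 0.5 mg/mL human liver microsomes and 0.5 mg/mL NADPH (final concentrations).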

[7] = p53 small molecule agonists, cell-based qHTS assay with rat liver microsomes (AID 1963578)
Method in brief: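 Compound in DMSO added to p53RE-bla cells 5 h post-plating; rat microsomes/NADPH 0.5 mg/mL final; 16 h, 37 C; LiveBLAzer 2 h RT.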

[8] = p53 small molecule agonists, cell-based qHTS assay with human liver microsomes: qHTS cell viability counter screen (AID 1963579); further: nearly all actives have a fitted effect of over 45% in size
Method in brief: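 HLM-supplemented (0.5 mg/mL final) and NADPH-supplemented (0.5 mg/mL final) p53RE-bla cultures, 4,000 cells per well, were dosed with compounds in DMSO for 16 h at 37 C; luminescent ATP detection (CellTiter-Glo, 30 min, room temperature) quantified surviving cells.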

[9] = p53 small molecule agonists, cell-based qHTS assay: qHTS cell viability counter screen (AID 1963581); further: nearly all actives have a fitted effect of over 45% in size; further: potency means the concentration at half of the fitted maximal effect
Method in brief: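 Luminescence from CellTiter-Glo, reflecting ATP content, serves as the cytotoxicity measure; it is taken after the 2 h reporter substrate step in HCT-116 p53RE-bla cells dosed for 16 h at 37 C.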

[10] = p53 small molecule agonists, cell-based qHTS assay (AID 1963582; active means well fitted activation curve with a large enough effect in the signal ratio in the repeat runs, not every such curve was filed as active; the % refers to the signal ratio)
Method in brief: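 After plating, p53RE-bla cells sat 5 h in the incubator; compounds or DMSO vehicle were pinned in; a 16 h incubation at 37 C followed; FRET substrate was added and, 2 h later at RT, fluorescence was measured.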

[11] = biological target: 5-hydroxytryptamine receptor 2A (Homo sapiens) (UniProt P28223); assay: 5-hydroxytryptamine receptor 2A (HTR2A) small molecule antagonists, cell-based qHTS assay (AID 1963586); further: nearly all actives have a fitted effect of over 45% in size
Method in brief: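 CHO cells stably expressing human HTR2A were plated for 18 h at 37 C, then loaded with calcium dye for 1 h. Compounds were preincubated 5 min at room temperature before DOI (4 nM solution) was added. Kinetic fluorescence was read for 3 min.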

[12] = biological target: Muscarinic acetylcholine receptor M1 (Homo sapiens) (UniProt P11229); assay: Cholinergic receptor muscarinic 1 (CHRM1) small molecule antagonists, cell-based qHTS assay (AID 1963588); further: nearly all actives have a fitted effect of over 40% in size; further: potency means the concentration at half of the fitted maximal effect
Method in brief: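 Compounds were tested at 15 concentrations in three independent runs. Dye-loaded CHRM1-CHO cells were exposed 5 min at room temperature before stimulation by acetylcholine added at 50nM. Intracellular calcium was read kinetically on FDSS for 3 min.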

[13] = biological target: Muscarinic acetylcholine receptor M1 (Homo sapiens) (UniProt P11229); assay: Cholinergic receptor muscarinic 1 (CHRM1) small molecule agonists, cell-based qHTS assay (AID 1963589); further: nearly all actives have a fitted effect of over 35% in size
Method in brief: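 Fluorescent calcium dye reports M1 activation in stably transfected CHO cells. Compounds, 15 concentrations, added after 1 h dye loading at 37 C; kinetic reading at 1 sec intervals.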

[14] = biological target: Beta-2 adrenergic receptor (Homo sapiens) (UniProt P07550); assay: Adrenergic beta2 receptor (ADRB2) small molecule antagonists, cell-based qHTS assay (AID 1963592); further: series mostly up to about 92 µM; nearly all actives have a fitted effect of over 50% in size
Method in brief: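 Assay format: CHO-ADRB2 cells, 18-20hr seeding at 37C/5% CO2, then compound plus 1nM isoproterenol agonist mix for 0.5hr RT. Homogeneous time-resolved fluorescence cAMP detection after 1hr, expressed as 665/615 nm ratio.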

[15] = biological target: D(2) dopamine receptor (Homo sapiens) (UniProt P14416); assay: Dopamine D2 receptor (DRD2) small molecule agonists, cell-based qHTS assay (AID 1963594); further: nearly all actives have a fitted effect of over 35% in size
Method in brief: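 cAMP accumulation in DRD2-HEK293 cells measured by HTRF after 1 h detection; compounds added 10 min before NKH477 (200nM […]) forskolin-analogue stimulation, 30 min at room temperature, with Ro20-1724 present at 0.1 mM final.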

[16] = biological target: D(2) dopamine receptor (Homo sapiens) (UniProt P14416); assay: Dopamine D2 receptor (DRD2) small molecule antagonists, cell-based qHTS assay (AID 1963595; active means well fitted inhibition curve with a large enough effect in the signal ratio in the repeat runs, with a control signal flat; the % refers to the signal ratio)
Method in brief: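 HTRF cAMP read-out at 665 and 620 nm emission (340 nm excitation). Antagonist mode: compounds were tested against 12 nM quinpirole in DRD2-HEK293 cells, with 200 nM NKH477 raising cAMP and 0.1 mM Ro20-1724 blocking its breakdown.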

[17] = biological target: 5-hydroxytryptamine receptor 2A (Homo sapiens) (UniProt P28223); assay: 5-hydroxytryptamine receptor 2A (HTR2A) small molecule agonists, cell-based qHTS assay (AID 1963587); further: nearly all actives have a fitted effect of over 30% in size; further: potency means the concentration at half of the fitted maximal effect
Method in brief: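 Kinetic calcium-flux fluorescence (2 min, 1 sec intervals) after compound addition in agonist mode. HTR2A-CHO cells were cultured 18 h, then dye-loaded 1 h at 37 C.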

[18] = cAMP Responsive Elements (CRE) small molecule agonists, cell-based qHTS assay (AID 1963590)
Method in brief: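 Compound exposure lasted 3 h at 37 C/5% CO2 in CRE-bla HEK 293T cells grown in assay medium with 10% dialyzed FBS and 25 mM HEPES. Reporter signal came from LiveBLAzer B/G FRET substrate, 2 h, room temperature.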

[19] = cAMP Responsive Elements (CRE) small molecule antagonists, cell-based qHTS assay (AID 1963591; active means well fitted inhibition curve with a large enough effect in the signal ratio in the repeat runs, not every such curve was filed as active; the % refers to the signal ratio; further: potency means the concentration at half of the fitted maximal effect)
Method in brief: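 Stimulation used NKH477 at a final 0.25 uM for 3 h in compound-treated CRE-bla HEK293T cells, seeded 18 h beforehand. Reporter activity was measured with LiveBLAzer B/G FRET substrate after 2 h at room temperature.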

Chain of KiSS-1 receptor (Homo sapiens) (Q969F8 whole entry, looked up): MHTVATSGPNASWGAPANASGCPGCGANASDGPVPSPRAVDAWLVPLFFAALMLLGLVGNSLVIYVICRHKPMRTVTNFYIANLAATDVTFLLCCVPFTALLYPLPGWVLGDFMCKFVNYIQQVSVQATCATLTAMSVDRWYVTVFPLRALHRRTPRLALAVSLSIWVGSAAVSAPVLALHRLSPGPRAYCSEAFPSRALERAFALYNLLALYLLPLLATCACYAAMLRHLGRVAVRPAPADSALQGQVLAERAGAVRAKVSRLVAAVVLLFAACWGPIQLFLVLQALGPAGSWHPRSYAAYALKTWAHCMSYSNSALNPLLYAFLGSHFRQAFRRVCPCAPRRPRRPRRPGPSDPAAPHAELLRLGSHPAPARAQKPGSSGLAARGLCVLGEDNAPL
Chain of Beta-2 adrenergic receptor (Homo sapiens) (P07550 whole entry, looked up): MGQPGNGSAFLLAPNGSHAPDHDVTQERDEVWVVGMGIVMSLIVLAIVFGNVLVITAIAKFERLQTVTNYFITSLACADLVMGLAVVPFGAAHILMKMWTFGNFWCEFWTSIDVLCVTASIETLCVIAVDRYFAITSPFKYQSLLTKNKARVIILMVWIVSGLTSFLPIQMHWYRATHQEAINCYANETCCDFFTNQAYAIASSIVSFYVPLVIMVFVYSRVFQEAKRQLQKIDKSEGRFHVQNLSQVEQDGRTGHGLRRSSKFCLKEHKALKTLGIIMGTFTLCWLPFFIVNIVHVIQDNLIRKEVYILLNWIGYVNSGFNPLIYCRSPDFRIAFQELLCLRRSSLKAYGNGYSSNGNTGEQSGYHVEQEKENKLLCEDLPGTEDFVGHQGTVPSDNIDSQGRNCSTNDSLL
Chain of Muscarinic acetylcholine receptor M1 (Homo sapiens) (P11229 whole entry, looked up): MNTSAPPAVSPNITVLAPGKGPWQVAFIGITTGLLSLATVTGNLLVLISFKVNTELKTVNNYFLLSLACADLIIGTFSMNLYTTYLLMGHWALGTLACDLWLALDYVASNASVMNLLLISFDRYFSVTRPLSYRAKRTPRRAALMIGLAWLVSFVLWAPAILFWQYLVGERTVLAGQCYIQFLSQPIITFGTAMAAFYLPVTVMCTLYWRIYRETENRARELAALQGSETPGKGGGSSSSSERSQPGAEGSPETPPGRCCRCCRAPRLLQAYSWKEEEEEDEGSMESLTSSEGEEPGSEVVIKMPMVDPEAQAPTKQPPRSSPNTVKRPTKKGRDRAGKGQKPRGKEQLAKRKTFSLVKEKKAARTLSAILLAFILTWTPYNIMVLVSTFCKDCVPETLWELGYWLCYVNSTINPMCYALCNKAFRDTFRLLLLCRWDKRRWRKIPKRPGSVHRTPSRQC
Chain of Gonadotropin-releasing hormone receptor (Homo sapiens) (P30968 whole entry, looked up): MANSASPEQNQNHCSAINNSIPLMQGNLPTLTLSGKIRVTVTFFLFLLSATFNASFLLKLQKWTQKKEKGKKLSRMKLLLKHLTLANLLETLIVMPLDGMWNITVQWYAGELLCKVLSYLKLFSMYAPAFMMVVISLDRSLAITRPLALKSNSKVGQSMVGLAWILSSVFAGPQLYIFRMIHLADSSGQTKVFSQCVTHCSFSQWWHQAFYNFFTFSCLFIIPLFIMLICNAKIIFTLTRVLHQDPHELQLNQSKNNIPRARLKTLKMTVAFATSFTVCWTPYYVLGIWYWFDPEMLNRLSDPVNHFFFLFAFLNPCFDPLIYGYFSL
Chain of 5-hydroxytryptamine receptor 2A (Homo sapiens) (P28223 whole entry, looked up): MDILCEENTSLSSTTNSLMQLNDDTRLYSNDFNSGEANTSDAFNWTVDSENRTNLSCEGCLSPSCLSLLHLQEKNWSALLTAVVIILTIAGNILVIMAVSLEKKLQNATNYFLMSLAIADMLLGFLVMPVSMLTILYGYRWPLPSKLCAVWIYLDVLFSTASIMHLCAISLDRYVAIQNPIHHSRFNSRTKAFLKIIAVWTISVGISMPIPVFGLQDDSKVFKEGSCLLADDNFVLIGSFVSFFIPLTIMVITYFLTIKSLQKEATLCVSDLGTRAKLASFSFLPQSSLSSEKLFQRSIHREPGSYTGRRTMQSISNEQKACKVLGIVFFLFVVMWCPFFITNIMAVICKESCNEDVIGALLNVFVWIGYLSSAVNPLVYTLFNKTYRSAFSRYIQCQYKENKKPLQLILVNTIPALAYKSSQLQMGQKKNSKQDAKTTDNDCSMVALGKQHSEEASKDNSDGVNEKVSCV
Chain of D(2) dopamine receptor (Homo sapiens) (P14416 whole entry, looked up): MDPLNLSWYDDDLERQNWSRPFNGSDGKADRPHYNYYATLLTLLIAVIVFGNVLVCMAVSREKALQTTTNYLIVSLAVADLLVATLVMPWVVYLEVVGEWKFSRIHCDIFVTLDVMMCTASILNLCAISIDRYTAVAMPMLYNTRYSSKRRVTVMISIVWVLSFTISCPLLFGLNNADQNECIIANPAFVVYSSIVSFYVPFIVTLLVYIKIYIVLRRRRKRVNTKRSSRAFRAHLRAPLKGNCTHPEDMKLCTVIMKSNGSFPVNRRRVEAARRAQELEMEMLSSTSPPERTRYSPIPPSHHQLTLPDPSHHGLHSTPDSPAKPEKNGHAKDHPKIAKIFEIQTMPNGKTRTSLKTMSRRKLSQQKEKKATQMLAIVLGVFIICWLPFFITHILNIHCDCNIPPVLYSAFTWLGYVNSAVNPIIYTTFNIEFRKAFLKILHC

CN1CCN(c2cc3c(cc2F)c(=O)c(C(=O)O)cn3-c2ccc(F)cc2)CC1
Potency [1]: 1.88 µM (active)
Potency [2]: inactive
Potency [3]: inactive
outcome [4]: inactive
outcome [5]: inactive
Potency [6]: inactive
Potency [7]: inactive
Potency [8]: inactive
Potency [9]: inactive
Potency [10]: inactive
Potency [11]: inactive
Potency [12]: inactive
Potency [13]: inactive
Potency [14]: inactive
Potency [15]: inactive
Potency [16]: inactive

CC(C)=CC(=O)C=C(C)C
Potency [1]: inactive
Potency [2]: inactive
Potency [3]: inactive
outcome [4]: inactive
outcome [5]: inactive
Potency [6]: inactive
Potency [7]: inactive
Potency [8]: inactive
Potency [9]: inactive
Potency [10]: inactive
Potency [17]: inactive
Potency [13]: inactive
Potency [18]: inactive
Potency [19]: inactive
Potency [14]: inactive
Potency [15]: inactive

O=C(O)c1cc(Cl)cc(Cl)c1O
Potency [1]: inactive
Potency [2]: inactive
Potency [3]: inactive
outcome [4]: inactive
outcome [5]: inactive
Potency [6]: inactive
Potency [7]: inactive
Potency [8]: inactive
Potency [9]: inactive
Potency [10]: inactive
Potency [11]: inactive
Potency [17]: inactive
Potency [12]: inactive
Potency [13]: inactive
Potency [14]: inactive
Potency [15]: inactive
Potency [16]: inactive

CC(=O)c1cccnc1
Potency [1]: inactive
Potency [2]: inactive
Potency [3]: inactive
outcome [4]: inactive
outcome [5]: inactive
Potency [6]: inactive
Potency [7]: inactive
Potency [8]: inactive
Potency [9]: inactive
Potency [10]: inactive
Potency [11]: inactive
Potency [17]: inactive
Potency [13]: inactive
Potency [19]: inactive
Potency [14]: inactive
Potency [15]: inactive
Potency [16]: inactive

CCN(CC)CCNc1ccc(CNC=O)c2sc3ccc(OC)cc3c(=O)c12
Potency [1]: 54.5 µM (active)
Potency [2]: 24.3 µM (active)
Potency [3]: inactive
outcome [4]: inactive
outcome [5]: inactive
Potency [6]: inactive
Potency [7]: inactive
Potency [8]: inactive
Potency [9]: inactive
Potency [11]: inactive
Potency [17]: 3.89 µM (active)
Potency [12]: 10.6 µM (active)
Potency [13]: inactive
Potency [18]: inactive
Potency [19]: 21.7 µM (active)
Potency [14]: inactive
Potency [15]: inactive

O=C1OCc2ccccc21
Potency [1]: inactive
Potency [2]: inactive
Potency [3]: inactive
outcome [4]: inactive
outcome [5]: inactive
Potency [6]: inactive
Potency [7]: inactive
Potency [8]: inactive
Potency [9]: inactive
Potency [10]: inactive
Potency [12]: inactive
Potency [13]: inactive
Potency [18]: inactive
Potency [19]: inactive
Potency [14]: inactive
Potency [15]: inactive
Potency [16]: inactive

C[C@@H](O)[C@H](N)C(=O)O
activity change, negative = cytotoxicity [1]: 1.84% [at 19 µM]
activity, positive = activation [2]: 1.15% [at 19 µM]
activity change [3]: -1.37% [at 11.8 µM, hits give high values]
activation [4]: -0.197% [at 15.8 µM]
activation [5]: -0.289% [at 11.8 µM]
activation [6]: 1.89% [at 13.5 µM]
activation [7]: 3.27% [at 13.6 µM]
activity change, negative = cytotoxicity [8]: 12.8% [at 13.5 µM]
activity change, negative = cytotoxicity [9]: 3.28% [at 13.5 µM]
activation [10]: -0.75% [at 13.5 µM]
activation [17]: 1.14% [at 15.9 µM]
activity, negative = inhibition [12]: -1.65% [at 12.6 µM]
activation [13]: -0.0423% [at 15.8 µM]
activation [18]: -0.0351% [at 19 µM]
activity change, negative = inhibition [19]: 5.26% [at 18.9 µM]
activity change, negative = inhibition [14]: 2.52% [at 19 µM]
activation [15]: 17.6% [at 19 µM]
activity change, negative = inhibition [16]: -2.84% [at 18.9 µM]

COc1cc(-c2nc(NC(=O)c3cc4cc(C)cc(C)c4n3CC(=O)O)sc2CCC2CCCCC2)c(OC)cc1Cl
Potency [1]: 17.7 µM (active)
Potency [2]: 12.5 µM (active)
Potency [3]: inactive
outcome [4]: inactive
outcome [5]: inactive
Potency [6]: inactive
Potency [7]: inactive
Potency [8]: inactive
Potency [9]: 6.65 µM (active)
Potency [11]: inactive
Potency [17]: inactive
Potency [12]: inactive
Potency [13]: inactive
Potency [14]: inactive
Potency [15]: inactive
Potency [16]: inactive

C=CCCCCCCCCC(=O)OCC
Potency [1]: inactive
Potency [2]: inactive
Potency [3]: inactive
outcome [4]: inactive
outcome [5]: inactive
Potency [6]: inactive
Potency [7]: inactive
Potency [8]: inactive
Potency [10]: inactive
Potency [11]: inactive
Potency [17]: inactive
Potency [12]: inactive
Potency [18]: inactive
Potency [19]: inactive
Potency [14]: inactive
Potency [15]: inactive
Potency [16]: inactive

CCCCCCCC/C=C\CCCCCCCC(=O)OC
Potency [1]: inactive
Potency [2]: inactive
Potency [3]: inactive
outcome [4]: inactive
outcome [5]: inactive
Potency [6]: inactive
Potency [7]: inactive
Potency [8]: inactive
Potency [9]: inactive
Potency [17]: inactive
Potency [12]: inactive
Potency [13]: inactive
Potency [18]: inactive
Potency [19]: inactive
Potency [14]: inactive
Potency [15]: inactive
Potency [16]: inactive

NCCCCCC(=O)O
Potency [1]: inactive
Potency [2]: inactive
Potency [3]: inactive
outcome [4]: inactive
outcome [5]: inactive
Potency [6]: inactive
Potency [7]: inactive
Potency [8]: inactive
Potency [10]: inactive
Potency [18]: inactive
Potency [19]: inactive
Potency [14]: inactive
Potency [15]: inactive
Potency [16]: inactive

CN(C(=O)CCCOc1ccc2[nH]c(=O)ccc2c1)C1CCCCC1
Potency [1]: 10.6 µM (active)
Potency [2]: inactive
Potency [3]: inactive
outcome [4]: inactive
outcome [5]: inactive
Potency [6]: inactive
Potency [7]: inactive
Potency [8]: inactive
Potency [9]: inactive
Potency [14]: inactive

CCCCCCCCCCCC(=O)Cl
Potency [1]: inactive
Potency [2]: inactive
Potency [3]: inactive
outcome [4]: inactive
outcome [5]: inactive
Potency [6]: inactive
Potency [7]: inactive
Potency [8]: inactive
Potency [9]: inactive
Potency [11]: inactive
Potency [17]: inactive
Potency [18]: inactive
Potency [19]: inactive
Potency [14]: inactive
Potency [15]: inactive
Potency [16]: inactive

CCCCCCCCCCCCCCCCCC#N
Potency [1]: inactive
Potency [2]: inactive
Potency [3]: inactive
outcome [4]: inactive
outcome [5]: inactive
Potency [6]: inactive
Potency [7]: inactive
Potency [8]: inactive
Potency [10]: inactive
Potency [11]: inactive
Potency [17]: inactive
Potency [12]: inactive
Potency [13]: inactive
Potency [18]: inactive
Potency [14]: inactive
Potency [15]: inactive
Potency [16]: inactive
